Assay results published in article PMC4336329 (PLoS ONE, 2015).
The whole screen tested about 310,000 compounds, of which about 2,200 (0.71%) showed an effect of 50% or more. Effects have a minus sign here. The list comes from a sample in which strong results are over-represented; it also holds similar structures and randomly drawn compounds.

target: human ether-à-go-go-related gene (hERG) potassium channel (human, UniProt Q12809); assay: primary screen, population patch clamp on CHO cells stably expressing hERG; higher = less effect of the substance
Sequence (Q12809 whole entry, looked up): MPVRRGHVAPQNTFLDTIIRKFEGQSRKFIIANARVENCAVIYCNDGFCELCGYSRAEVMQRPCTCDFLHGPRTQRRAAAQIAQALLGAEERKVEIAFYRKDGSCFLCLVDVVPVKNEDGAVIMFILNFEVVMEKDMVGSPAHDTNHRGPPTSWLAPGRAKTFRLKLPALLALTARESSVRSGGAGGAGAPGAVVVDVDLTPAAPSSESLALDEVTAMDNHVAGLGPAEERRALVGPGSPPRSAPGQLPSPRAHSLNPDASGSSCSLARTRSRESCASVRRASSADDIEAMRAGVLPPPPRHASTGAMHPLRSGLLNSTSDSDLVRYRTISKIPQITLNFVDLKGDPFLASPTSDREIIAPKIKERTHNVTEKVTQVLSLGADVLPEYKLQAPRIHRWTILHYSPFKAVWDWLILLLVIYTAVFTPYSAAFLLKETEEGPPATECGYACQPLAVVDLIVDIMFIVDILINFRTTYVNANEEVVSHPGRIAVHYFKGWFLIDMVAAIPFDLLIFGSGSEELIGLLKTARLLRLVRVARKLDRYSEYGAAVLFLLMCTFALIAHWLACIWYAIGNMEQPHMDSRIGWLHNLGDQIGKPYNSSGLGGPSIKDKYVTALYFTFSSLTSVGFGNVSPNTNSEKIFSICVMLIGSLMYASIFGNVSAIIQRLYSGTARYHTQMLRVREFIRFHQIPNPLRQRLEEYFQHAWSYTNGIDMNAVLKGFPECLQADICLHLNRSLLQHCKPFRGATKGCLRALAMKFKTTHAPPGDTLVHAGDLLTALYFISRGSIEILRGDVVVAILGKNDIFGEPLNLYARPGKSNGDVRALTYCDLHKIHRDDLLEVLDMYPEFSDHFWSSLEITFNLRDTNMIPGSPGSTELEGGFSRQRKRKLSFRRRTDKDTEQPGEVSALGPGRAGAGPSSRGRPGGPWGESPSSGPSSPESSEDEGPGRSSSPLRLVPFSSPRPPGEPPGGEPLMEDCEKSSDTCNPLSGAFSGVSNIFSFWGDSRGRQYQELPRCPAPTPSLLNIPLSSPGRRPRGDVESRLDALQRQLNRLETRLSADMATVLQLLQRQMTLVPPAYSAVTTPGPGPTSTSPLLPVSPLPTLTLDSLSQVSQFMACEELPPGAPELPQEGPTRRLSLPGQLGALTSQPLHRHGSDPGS

| SMILES | hERG current change (%, negative = inhibition) at 1uM [%] |
| --- | --- |
| CCCCCCCNC(=O)C1(CC2CC(c3cccc(Br)c3)=NO2)CCN(C(=O)CCCCCBr)CC1 (stereo not shown) | -72 |
| CCOc1cc(/C=N\NC(=O)C2C(=O)NCC2c2ccccc2)ccc1OC (stereo not shown) | 10 |
| COc1ccc(CCNC(=O)c2ccc(CN3CCC(Cc4ccccc4)CC3)cc2)cc1OC | -3.19 |
| CSc1ccc(CN2CCC(Oc3cccc(C(=O)N4CCCC4)c3)CC2)cc1 | -36.7 |
| CCCCCC(O)(CCN1CCCCC1)c1ccc(OCC)cc1.Cl (stereo not shown) | -82 |
| CC(CN1CCOCC1)OC(=O)C1COc2ccccc2O1.Cl (stereo not shown) | 7.15 |
| COC(=O)C(C)NS(=O)(=O)c1ccc(NC(C)=O)cc1 (stereo not shown) | 1.66 |
| COc1ccc(NC(=O)CSc2nc3c(sc4ccccc43)c(=O)n2CCCN2CCCC2)cc1 | -1.35 |
| COC(=O)c1cc(OC)c(OC)cc1NC(=O)C(C)c1ccc([N+](=O)[O-])cc1 (stereo not shown) | 8.84 |
| COc1cc(/C=C2\C(=N)N3N=CSC3=NC2=O)ccc1OS(=O)(=O)c1ccccc1 | 6.08 |
| COc1ccc(C(=O)NC2CCCc3ccccc32)cc1OC1CCN(C(C)=O)CC1 (stereo not shown) | 3.31 |
| COc1ccc(NS(=O)(=O)c2ccc(NS(C)(=O)=O)cc2)cc1 | 6.82 |
| CCOC(=O)N1CCN(C(=O)CSc2ccc3nnc(-c4ccccn4)n3n2)CC1 | 2.22 |
| O=C(CSc1nc2[nH]ncc2c(=O)[nH]1)Nc1ccc(F)cc1 | 13.3 |
| Cc1ccccc1N1CCN(CCCN2C(=O)CC(=C(c3ccccc3)c3ccccc3)C2=O)CC1 | 3.79 |
| O=C1CC2(CCN(C(=O)c3ccc(Cl)cc3)CC2)Oc2ccccc21 | -63.7 |
| CCN(CC1CCCN(CCc2cccc(F)c2)C1)C(=O)c1cc(C)oc1C (stereo not shown) | -2.34 |
| O=C(NC1CC2CCCC(C1)N2Cc1ccc(F)cc1)c1ccc(F)cc1 (stereo not shown) | -38.3 |
| Cc1cc(NC(=O)c2cc3cccc([N+](=O)[O-])c3[nH]2)ccc1F | 11.5 |
| Cc1ccc(CSCc2ccc(C(=O)NCCCN3CCOCC3)o2)cc1 | -21.2 |
| O=c1[nH]c2ccccc2nc1-c1c[nH]c2ccccc12 | 17.9 |
| CCOC(=O)Nc1ccc2c(c1)N(C(=O)CCN(C)C)c1ccccc1S2.Cl | -5.69 |
| COc1ccc(N2CCN(C(=O)C3CCCN(S(=O)(=O)c4ccc(F)cc4)C3)CC2)cc1 (stereo not shown) | -7.16 |
| O=C(CCCCCn1c(SCc2ccncc2)nc2ccccc2c1=O)NCc1ccco1 | -88.4 |
| O=C1c2ccccc2C(=O)N1CCn1ccnc1 | 17.7 |
| COc1ccc(CCNC(=O)CSc2n[nH]c(N)n2)cc1OC | 18.1 |
| Cc1sc(NC(=O)CCl)c(C(=O)c2ccccc2)c1C | 15.1 |
| Cc1ccc(C(=O)c2c3ccc([N+](=O)[O-])cc3[n+]([O-])n2CCC[NH3+])cc1.O=C([O-])C(F)(F)F | -14.7 |

| SMILES | hERG current change (%, negative = inhibition) at 1uM [%] |
| --- | --- |
| COCCNc1c2c(nc3ccccc13)CCC2.Cl | -41.5 |
| COc1ccc(C(=O)NC2CC2)cc1OC1CCN(C/C=C/c2ccccc2)CC1 | -84.3 |
| COc1cc(NC(=O)C/C(C)=N/NC(=O)C(=O)NC2CCCCC2)c(OC)cc1Cl | -66.8 |
| COc1ccc(-c2[nH]ncc2CN2CCC(C(=O)c3ccc(F)cc3)CC2)cc1 | -70.5 |
| O=C(CCc1nc2ccccc2c(=O)[nH]1)N1CCN(C/C=C/c2ccccc2)CC1 | -12.3 |
| CC(C)N(C)CCOC(=O)/C=C/c1ccccc1.Cl | 12 |
| CCCc1c(C)[nH]c2nc3ccccc3n2c1=O | 11.4 |
| Cc1ccc(NCc2nnc(SCCN3CCCCC3)n2CC2CCCO2)c(C)c1 (stereo not shown) | -10.7 |
| CO/N=C/C=C1/N(C)c2ccccc2C1(C)C | 12.5 |
| COc1ccc(-c2nc(CN3CCCCC3CCc3ccccn3)c(C)o2)cc1 (stereo not shown) | -79.4 |
| CCCCNCC(O)(c1ccc(Cl)cc1)c1ccc(Cl)cc1 | -5.39 |
| Cc1ccc(S(=O)(=O)Nc2ccc(C(=O)NCc3cccnc3)cc2)cc1 | 10.9 |
| Cc1ccc(C(=O)N/C(=C\c2cccs2)C(=O)NCc2ccncc2)cc1 | -38.5 |
| Cc1ccnc(SCc2ccc([N+](=O)[O-])cc2)n1 | -1.04 |
| Cc1ccc([N+](=O)[O-])c2c1C(N1CC(C)OC(C)C1)C(C)(C)O2 (stereo not shown) | 17.1 |
| CCNC(=O)c1cc2c(=O)n3cccc(C)c3nc2n(Cc2ccc(C)cc2)c1=N | -97.1 |
| O=C(COC(=O)CCC(=O)c1ccccc1)NCCc1ccccc1 | 4.19 |
| CC(=O)n1cc(/C=N/NC(=O)c2cccc(O)c2)c2ccccc21 | 13.7 |
| Cc1ccc(C(C)NC(=O)CSc2ccc(S(=O)(=O)N3CCOCC3)cn2)cc1C (stereo not shown) | 5.8 |
| CN(Cc1nc2ccccc2c(=O)[nH]1)C(=O)c1cccc(S(=O)(=O)N2CCCCCC2)c1 | 4.23 |
| Cc1ccc(C2=NN(CC(=O)O)C(=O)CC2)cc1 | -9.99 |
| BrCC1C[n+]2c(SCc3ccccc3)nc3sc4c(c3c2O1)CCCC4.[Br-] (stereo not shown) | 10.3 |
| COc1ccc(CCC(=O)N2CCN(C(=O)c3ccccc3)CC2)cc1 | 14.6 |
| CCN1C(=O)[C@H]2[C@@H](c3ccc(Cl)cc3)N3C(=O)CN(Cc4ccccc4)C(=O)[C@@]3(C)[C@H]2C1=O | 10.9 |
| O=C(Nc1ccc(OC(F)(F)F)cc1)C1CCCN(S(=O)(=O)c2cccnc2)C1 (stereo not shown) | -4.09 |
| COCCCn1c(=N)c(C(=O)NCc2ccc3c(c2)OCO3)cc2c(=O)n3ccccc3nc21 | -87.4 |
| Cc1ccc(S(=O)(=O)N2CCN(Cc3ccccc3)CC2)cc1 | 10 |
